NOTCH ag – activates NOTCH signaling in reporter cells; NOTCH signaling luciferase reporter cells, luminescence; activation, % at 2.5 µM; 15,000 compounds, 0.4% hits; in the data active = activation above about 2.2%
Nox1 inhibitor – human Nox1 inhibition; HT29 cells, luminol chemiluminescence ROS; inhibition, % at 6.7 µM; 16,000 compounds, 0.81% hits
Target sequence (Q9Y5S8 whole entry, looked up): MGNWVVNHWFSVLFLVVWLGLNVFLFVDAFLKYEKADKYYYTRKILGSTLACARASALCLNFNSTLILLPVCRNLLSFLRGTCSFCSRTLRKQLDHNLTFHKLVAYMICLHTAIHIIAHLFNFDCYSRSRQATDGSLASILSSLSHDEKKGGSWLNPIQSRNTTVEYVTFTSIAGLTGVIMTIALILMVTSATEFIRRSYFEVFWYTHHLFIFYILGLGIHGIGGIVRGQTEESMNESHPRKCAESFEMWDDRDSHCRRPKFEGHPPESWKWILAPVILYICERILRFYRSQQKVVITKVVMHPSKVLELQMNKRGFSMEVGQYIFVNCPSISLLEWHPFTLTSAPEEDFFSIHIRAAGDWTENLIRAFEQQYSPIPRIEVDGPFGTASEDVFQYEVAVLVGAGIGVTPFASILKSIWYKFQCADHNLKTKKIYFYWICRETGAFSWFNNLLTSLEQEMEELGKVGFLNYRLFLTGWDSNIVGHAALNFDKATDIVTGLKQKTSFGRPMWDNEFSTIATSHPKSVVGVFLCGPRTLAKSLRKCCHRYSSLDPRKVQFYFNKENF
PME-1 Maybridge – inhibitors of human PME-1 in Maybridge library; Q9Y570; recombinant PME-1, FP-Rh probe fluorescence polarization; inhibition, % at 9 µM; 16,000 compounds, 0.5% hits; in the data active = inhibition above about 30%
rat GALR2 agon – GALR2 (rat) receptor agonism; activation, % at 10 µM; AID 833; 16,000 compounds, 0.5% hits; cell-based GALR2 agonist screen; O08726; in the data active = activation above about 15%
Luminol counter – counter-screen for Nox1 inhibitors: inhibitors of luminol chemiluminescence | HRP/luminol/H2O2 chemiluminescence counterscreen | inhibition, % at 6.7 µM | 16,000 compounds, 0.4% hits; note: reference of the scale not given here
Numbers without * were called inactive. Only some compounds are listed: those with a hit (about 2.5% of all), similar ones and a draw of the others. Cut-off read from the data, not from the text of the source, unless noted: active = inhibition above about 75%; inactive = the rest.

Results for Cc1onc(-c2ccccc2Cl)c1C(=O)O/N=C(\N)c1ccc2c(c1)OCO2 ?
NOTCH ag: 0; Nox1 inhibitor: 19; PME-1 Maybridge: 3; rat GALR2 agon: -8; Luminol counter: -4

What do the screens show for `O=C(NC(=O)c1c(Cl)cccc1Cl)Oc1c(F)cccc1F`?
NOTCH ag: 0; Nox1 inhibitor: 13; PME-1 Maybridge: 3; rat GALR2 agon: -1; Luminol counter: -9

Results for N#C/C(=C\c1cc(C#Cc2ccccc2)cs1)C(=O)c1ccco1 ?
NOTCH ag: 0; Nox1 inhibitor: -42; PME-1 Maybridge: 7; rat GALR2 agon: 5; Luminol counter: 1

How did OC(CSc1cccs1)CN1CCN(C(c2ccccc2)c2ccccc2)CC1 (stereo unspecified) do in these assays?
NOTCH ag: -1; Nox1 inhibitor: 11; PME-1 Maybridge: 2; rat GALR2 agon: -3; Luminol counter: -7

Results for CCOC(=O)c1ccc(N2CCOCC2)c(N=Cc2cc(Cl)cc(Cl)c2O)c1 ?
NOTCH ag: 1; Nox1 inhibitor: -30; PME-1 Maybridge: -3; rat GALR2 agon: 8; Luminol counter: 5

How did S=c1nc[nH]c2[nH]ncc12 do in these assays?
NOTCH ag: 0; Nox1 inhibitor: 13; PME-1 Maybridge: 1; rat GALR2 agon: -3; Luminol counter: 80*

How did CSc1nnc(-c2sc3nc(C)cc(C)c3c2N)n1Cc1ccccc1 do in these assays?
NOTCH ag: 0; Nox1 inhibitor: 19; PME-1 Maybridge: 9; rat GALR2 agon: 29*; Luminol counter: 0

Results for N#C/C(=C\c1ccc(C#Cc2ccccc2)s1)C(=O)c1ccco1 ?
NOTCH ag: 0; Nox1 inhibitor: -28; PME-1 Maybridge: -30; rat GALR2 agon: 16*; Luminol counter: 18

Results for FC(F)(F)Oc1ccc(OCc2n[nH]c(=S)n2-c2ccc(Cl)cc2)cc1 ?
Nox1 inhibitor: -82; PME-1 Maybridge: -4; rat GALR2 agon: -8; Luminol counter: 7

What do the screens show for `FC(F)(F)c1ccc(-c2n[nH]c(=S)n2Cc2ccco2)cc1`?
NOTCH ag: 0; Nox1 inhibitor: -21; PME-1 Maybridge: 2; rat GALR2 agon: -6; Luminol counter: 0

How did CCN(CC)c1ccc(NS(=O)(=O)c2ccc(F)cc2)cc1 do in these assays?
NOTCH ag: 0; Nox1 inhibitor: 102*; PME-1 Maybridge: -1; rat GALR2 agon: -4; Luminol counter: 23

How did O=S(=O)(c1ccc(Cl)s1)N1CCN(C(c2ccccc2)c2ccccc2)CC1 do in these assays?
NOTCH ag: 6.4*; Nox1 inhibitor: -63; PME-1 Maybridge: -7; rat GALR2 agon: -8; Luminol counter: 3

How did Nc1nc(-c2ccccc2)cn1Nc1ccccc1 do in these assays?
NOTCH ag: 0; Nox1 inhibitor: -40; PME-1 Maybridge: 4; rat GALR2 agon: -6; Luminol counter: 1

How did COc1cccc(Cc2n[nH]c(=S)n2Cc2ccco2)c1 do in these assays?
NOTCH ag: 0; Nox1 inhibitor: -10; PME-1 Maybridge: 8; rat GALR2 agon: -3; Luminol counter: 99*

Results for COc1ccc([N+](=O)[O-])c(N2CCC(C(N)=O)CC2)n1 ?
NOTCH ag: -1; Nox1 inhibitor: -53; PME-1 Maybridge: 0; rat GALR2 agon: -5; Luminol counter: 9

Results for O=C(Nc1cccc(Cl)c1)Nc1ccc(CSc2ccc(Cl)cc2)o1 ?
NOTCH ag: -1; Nox1 inhibitor: -45; PME-1 Maybridge: -32; rat GALR2 agon: -4; Luminol counter: 6

Results for COc1ccc(Br)c(C(=O)Nc2ncccn2)c1 ?
NOTCH ag: -6; Nox1 inhibitor: -87; PME-1 Maybridge: 4; rat GALR2 agon: -2; Luminol counter: -2

How did CSc1ccc(/C=C/c2onc(C)c2[N+](=O)[O-])s1 do in these assays?
NOTCH ag: -1; Nox1 inhibitor: -62; PME-1 Maybridge: 64*; rat GALR2 agon: -15; Luminol counter: 11

How did COc1cccc(Cc2n[nH]c(=S)n2-c2ccc(Cl)cc2)c1 do in these assays?
NOTCH ag: 0; Nox1 inhibitor: 23; PME-1 Maybridge: 4; rat GALR2 agon: -6; Luminol counter: 99*

What do the screens show for `Cc1noc2[nH]cnc(=S)c12`?
NOTCH ag: -1; Nox1 inhibitor: -3; PME-1 Maybridge: -1; rat GALR2 agon: -5; Luminol counter: 2

Results for Cc1ccc(S(=O)(=O)Nc2ccc(F)cc2F)cc1 ?
NOTCH ag: 0; Nox1 inhibitor: -109; PME-1 Maybridge: -3; rat GALR2 agon: -6; Luminol counter: 2

What do the screens show for `Nc1nc2[nH]c(=S)[nH]c2c(=O)[nH]1`?
NOTCH ag: -1; Nox1 inhibitor: 93*; PME-1 Maybridge: 4; rat GALR2 agon: -4; Luminol counter: 10

Source: PubChem (The Scripps Research Institute Molecular Screening Center)
